Bioassay records deposited in PubChem by several laboratories.
Most compounds without a hit are left out; they make up all but 2.3% or so of the library.
KKLEB cytotox: counter-screen for CF NF-kB inhibitors: cytotoxicity. hit rate 0.36% among 360,000. KKLEB CF airway cells viability, ATPlite luminescence, overnight; active compounds read low; cells stimulated with P. aeruginosa culture filtrate. activity change (cytotoxicity), % at 5 µM;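 active = corrected activity change at or below -50% at 5 µM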
CF NFkB inh: blocks PAF-induced NF-kB reporter in cystic fibrosis cells | inhibition, % at 5 µM | AID 588850 | KKLEB NF-kB-GFP reporter, GFP fluorescence overnight | hit rate 0.86% among 360,000;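 active = at least 50% inhibition at 5 µM, scaled per plate between neutral and stimulator controls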;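 also: PAF is a Pseudomonas aeruginosa culture filtrate used as stimulus; plate controls were PAF-stimulated DMSO wells for no effect and unstimulated DMSO wells for full effect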
HIF-2a block: blocks HIF-2a reporter activity | 786-0 RCC cells HIF-2a reporter, luciferase luminescence, overnight | inhibition, % at 18.8 µM | hit rate 0.72% among 360,000 | AID 624352;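 active = inhibition of the luminescence signal of 40% or more relative to plate controls, in a single-dose primary screen at 18.75 µM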
TWEAK Fn14 block: TWEAK-Fn14 signaling inhibition | TWEAK-stimulated Fn14 reporter cells, luciferase luminescence, 8 h | inhibition, % at 10 µM | hit rate 2% among 360,000 | AID 1159606; in the data active = inhibition above about 50%
LGR2 antag: blocks bursicon-induced cAMP signaling via Drosophila LGR2; HEK293 LGR2, CRE-luciferase, bursicon-stimulated, 4 h; inhibition, % at 9.99 µM; hit rate 0.35% among 380,000; AID 720647;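 active = drop in luminescence signal, shown as inhibition above about 50% in the replicate tests, limit read from the data, passing the limit was not always enough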;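 also: agonist challenge used bursicon conditioned medium at about half maximal strength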
iPSC survival up: increases survival of single human iPS cells. hiPSC single-cell survival, ATPlite luminescence; 100% = ROCK inhibitor wells, 0% = DMSO. survival enhancement, % at 20 µM. hit rate 0.044% among 360,000. AID 602274; in the data active = survival enhancement above about 18%;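 also: cells exposed to compounds for 16 hours before the ATP read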
Active calls of the source: *; ? = inconclusive; . = no result given.

SMILES | KKLEB cytotox | CF NFkB inh | HIF-2a block | TWEAK Fn14 block | LGR2 antag | iPSC survival up
NC(=O)c1cccc(-c2cnc(N)c(C(=O)c3cccnc3)n2)c1 | 6 | 52* | 38 | 84* | . | 0
O=C(NCCN1CCN(c2ccccc2F)CC1)c1ccc2nc3ccccc3c(=O)n2c1 | -22 | 12 | -24 | 67* | -7 | 3
O=C(O)c1cc(NC(=O)c2ccc([N+](=O)[O-])cc2)cc(NC(=O)c2ccc([N+](=O)[O-])cc2)c1 | 3 | 10 | 13 | 30 | 19 | 0
CCC(C)(C)c1ccc(Oc2ccc(N)cc2)cc1 | 4 | -28 | 88* | 101* | . | 0
CCCCCCCC/C=C\CCCCCCCC(=O)NCCO | 27 | 11 | -2 | 6 | . | 2
CCCCN(CC)c1nc(-c2ccncc2)nc2ccccc12 | -14 | 34 | 25 | 57* | . | 2
O=C(N[C@H]1CC[C@H](CCNC(=O)C2CCC2)O[C@H]1CO)c1ccncc1 | . | . | . | . | 11 | .
CCOc1ccc(-c2cnc3ccccc3n2)cc1 | -15 | -5 | 71* | 94* | 90* | -1
Cn1c(CCN2CCN(c3ccccn3)CC2)nc2cc(NC(=O)COc3ccc(Cl)cc3)ccc21 | -12 | 23 | 22 | 54* | 12 | 1
CC[C@@]1(C(=O)OC)N[C@H](CN(C)S(=O)(=O)c2ccc(C(F)(F)F)cc2)[C@@H]2C(=O)N(C)C(=O)[C@@H]21 | 18 | -30 | -3 | 83* | -6 | -1
Cc1ccc(-c2ccc([C@H]3[C@H](CO)N4C(=O)CN(C(=O)Nc5cccc(F)c5)C[C@@H]34)cc2)cc1 | . | . | . | . | 4 | .
O=C(O)CCSc1ccccn1 | 2 | -9 | 15 | -9 | 27 | 1
COc1ccc2[nH]c3c(NCCC4=CCCCC4)ncnc3c2c1 | -14 | 16 | -246 | 79* | 14 | 0
c1ccc(-c2cc(-c3nnc4n3N=C(c3ccc5ccccc5c3)CS4)[nH]n2)cc1 | -6 | -20 | -49 | 68* | 0 | 1
CC(C)NC1=C(Cl)C(=O)c2ccccc2C1=O | -22 | 50* | -53 | 14 | . | -3
COc1cccc(C(=O)Nc2nnc(SCC(=O)NC3CC3)s2)c1 | 0 | -7 | -75 | -5 | -8 | -1
OCCOCCNc1ncnc2c1cnn2-c1ccc(Cl)cc1 | 2 | -9 | -158 | 43 | . | -3
O=C(O)C1CCCCC1C(=O)N1CC=C(c2ccccc2)CC1 (stereo not drawn) | 0 | 8 | 27 | 80* | 30 | 4
C[C@H]1CN([C@@H](C)CO)C(=O)c2cccc(NC(=O)Nc3ccc(C(F)(F)F)cc3)c2O[C@H]1CN(C)Cc1ccc(Cl)c(Cl)c1 | . | . | . | . | 25 | .
COc1cccc(NC(=O)c2cc3ccccc3oc2=O)c1 | -5 | -26 | -166 | 86* | 25 | -1
COc1ccc(C(=O)Nc2nnc(SCC(=O)NCc3ccco3)s2)c(OC)c1 | -11 | -5 | 1 | 75* | ? | 0
COc1ccc(CNC(=O)c2cccc3c(-c4ccc(F)c(F)c4)coc23)cc1OC | 5 | -34 | 0 | 64* | . | -2
O=C(c1ccc2c(=O)n(Cc3ccc(Cl)cc3)c(=S)[nH]c2c1)N1CCCC1 | -13 | -6 | -6 | -25 | -2 | 0
Cc1ccsc1/C=C/c1ccc2ccccc2n1 | -12 | -1 | -76 | 52* | . | 6
CCOC(=O)c1c(-c2ccccc2)csc1NC(=O)CSc1nnc(C)s1 | -17 | 6 | 18 | 79* | -19 | -1
SMILES | KKLEB cytotox | CF NFkB inh | HIF-2a block | TWEAK Fn14 block | LGR2 antag | iPSC survival up
O=c1c(C=NCc2cccnc2)c(C(F)(F)F)[nH]n1-c1nc2ccccc2s1 | -1 | 3 | -20 | 77* | 58* | -3
COCC(=O)N(C)C[C@H]1Oc2cc(C#CCC(C)C)ccc2S(=O)(=O)N([C@@H](C)CO)C[C@H]1C | . | . | . | . | 9 | .
COc1cc(/C=C2\SC(=Nc3ccccc3OC)NC2=O)ccc1O | -31 | 51* | 16 | 40 | 6 | 0
Cc1ccc2nc(NC(=O)C3CCN(S(=O)(=O)c4cc([N+](=O)[O-])ccc4Cl)CC3)sc2c1 | 6 | 4 | -81 | 83* | -6 | -2
COc1ccc(C(=O)O/N=C(\N)c2ccccc2)c(OC)c1 | -23 | -17 | 7 | 86* | 82* | -4
CCCNC(=O)Nc1ccc2c(c1)OC[C@@H](C)N(Cc1cccnc1)C[C@H](C)[C@@H](OC)CN(C)C2=O | . | . | . | . | -4 | .
Cc1ccc(/C=C2\SC(=S)N(CCCC(=O)NC3CCCC3)C2=O)cc1 | 8 | 14 | 74* | 44 | -5 | 0
C[C@H](NC(=O)[C@@H]1[C@@H](CO)[C@@H]2Cn3c(cccc3=O)[C@H]1N2Cc1ccccc1)c1ccccc1 | . | . | . | . | 17 | .
CC(=O)N(c1ccc2oc(=O)sc2c1)S(=O)(=O)c1ccccc1 | 26 | -11 | 0 | 1 | 1 | 0
COc1ccc(N=C(C)C2=C(O)c3ccccc3C2=O)cc1 | -24 | 1 | -105 | 63* | 26 | -3
O=C(CN(Cc1ccccc1F)C(=O)c1csnn1)NC1CCCCC1 | 2 | -9 | 57* | -1 | -11 | 0
CNC[C@H]1OCCCC[C@H](C)Oc2ccc(NC(=O)Nc3ccc4c(c3)OCO4)cc2C(=O)N([C@@H](C)CO)C[C@@H]1C | . | . | . | . | -4 | .
CS(=O)(=O)N1[C@H](C(=O)NCC2CC2)[C@@H](CO)[C@@H]2Cn3c(ccc(-c4ccccc4F)c3=O)[C@@H]21 | . | . | . | . | 1 | .
CCc1ccc(C(=O)Nc2nc(C)cs2)s1 | -2 | -6 | 56* | 63* | 9 | 0
C[C@@H]1CN([C@H](C)CO)C(=O)c2cccc(NS(=O)(=O)c3cn(C)cn3)c2O[C@@H]1CN(C)Cc1ccc(Cl)c(Cl)c1 | . | . | . | . | 10 | .
O=C1c2ccccc2C(=O)C12OC2c1ccc(Cl)cc1Cl (stereo not drawn) | -68* | 96* | -14 | 72* | 12 | -4
CC(=O)Nc1nc(C)c(-c2csc(Nc3ccc(O)cc3)n2)s1 | -17 | 78* | 0 | 0 | . | -5
CC1=CN2C(=N)/C(=C/c3ccc(C)o3)C(=O)N=C2S1 | -6 | -1 | -93 | 66* | 37 | -2
CN(C)S(=O)(=O)c1ccc(-c2csc(N/N=C/c3ccco3)n2)cc1 | -3 | 11 | -16 | 104* | 102* | 0
COc1ccc(OCCCCn2c(CO)nc3ccccc32)cc1 | -2 | 0 | -4 | 69* | 14 | -1
CCN(CC)CC(C)(C)C(=O)/C=C/c1ccc(/C=C/C(=O)C(C)(C)CN(CC)CC)cc1 | -66* | 92* | 91* | 102* | 103* | 0
C[C@@H]1CN([C@@H](C)CO)C(=O)c2cc(NC(=O)Cc3ccccc3)ccc2O[C@@H]1CN(C)C(=O)Nc1ccc(C(F)(F)F)cc1 | . | . | . | . | 0 | .
COc1ccccc1NC(=O)Nc1ccc2c(c1)C(=O)N(C)C[C@H](OC)[C@@H](C)CN[C@H](C)CO2 | . | . | . | . | -15 | .
Cc1cc(/C=C2\C(=N)N3C(SCc4ccccc4)=NSC3=NC2=O)c(C)n1Cc1ccccc1 | -53* | 30 | -16 | -13 | . | -1
